In PubChem BioAssay (NCI):
Compounds without any hit were thinned out: in the full panel of roughly 79,000, 15% have a hit. The source made the active and inactive calls. Rule as the data show it: active = growth inhibition above about 70%; inactive = the rest.

Assay: NCI Yeast Anticancer Drug Screen. Data for the rad50 strain (AID 155);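 also: 0% = growth of vehicle-only cultures of the same strain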
Conditions: S. cerevisiae rad50 strain growth inhibition; at 50.0 µM; stronger effect = higher value
Method in brief: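 Inhibition values express reduced yeast growth in compound-treated cultures relative to vehicle-treated controls.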

Structure (SMILES) | growth inhibition
CC1(C(=O)O)CCCC1C(=O)O (stereo not given) | 12.5% (inactive)
COc1cccc2cc(C(=O)Nc3ccccc3)c(=N)oc12 | 2.75% (inactive)
O=C(O)CCn1cnc2c(=S)nc[nH]c21 | -23.2% (inactive)
CN(C)CC(C)(C)C(=O)c1ccc(F)cc1 | 5.35% (inactive)
CCc1nnc(CC)n1N | 46.2% (inactive)
O=C(Nc1ccc2c(c1)C(O)c1ccccc1-2)C(F)(F)F (stereo not given) | 11.4% (inactive)
CC(=O)OC(C)(C)c1ccc2c(c1)C(=O)C[C@@H]1[C@](C)(C#N)CCC[C@]21C | 46.6% (inactive)
Fc1cccc(-c2nnc(-c3ccccc3)o2)c1 | 34.1% (inactive)
CC[C@]12CCCN3CCc4c(n(c5ccccc45)C(=O)C1)[C@@H]32 | -25.9% (inactive)
O=C(/C=C/c1ccc(O)cc1)c1cc(O)cc(O)c1 | 16.9% (inactive)
COc1ccc2c(c1)CCCN1Cc3cc(OC)c(OC)cc3CC21 (stereo not given) | -29.7% (inactive)
OCCSCCCCCSCCO | -2.6% (inactive)
O=C(O)c1ccc(C2C3C=CC(C3)C2[N+](=O)[O-])cc1 (stereo not given) | 6.15% (inactive)
[N-]=[N+]=NC(=O)c1ccc(S(=O)(=O)c2ccc(F)cc2)cc1 | 13.4% (inactive)
CCN1C(=O)N(CC)C2(CC(=O)c3ccccc3O2)C1=O (stereo not given) | 15.2% (inactive)
COC(=O)C(O)c1ccc(C(C)C)cc1 (stereo not given) | -34.5% (inactive)
O=CNCC1(c2ccccc2)CCNCC1 | 2.25% (inactive)
OC1CCCCC1[n+]1ccccc1 (stereo not given) | -7.8% (inactive)
CCN(CC)CCN(C)C(=O)C(=O)c1ccccc1 | -20.1% (inactive)
O=C1CCCC/C1=C\c1ccc([N+](=O)[O-])cc1 | 28.4% (inactive)

Structure (SMILES) | growth inhibition
CCC(=O)c1c2c(cc3ccccc13)CCCC2 | 11.7% (inactive)
O=C1c2ccccc2C(=O)c2c(Nc3ccc(Nc4cccc5c4C(=O)c4ccccc4C5=O)c4c3C(=O)c3ccccc3C4=O)cccc21 | -28.4% (inactive)
CC1(C)OCC(Cc2ccc3c(c2)OCO3)CO1 | 1.7% (inactive)
COC(=O)c1nc(N)nc(C(=O)OC)c1C(=O)c1ccc(Cl)cc1Cl | 7.25% (inactive)
CN(c1ccccc1)S(=O)(=O)c1ccc(Cl)cc1 | 38% (inactive)
O=C(CC(C(=O)O)S(=O)(=O)O)Nc1ccc(S(=O)(=O)c2ccc(NC(=O)CC(C(=O)O)S(=O)(=O)O)cc2)cc1 (stereo not given) | 2.45% (inactive)
N/C(=N\S(=O)(=O)c1cc(C(F)(F)F)cc(C(F)(F)F)c1)c1ccncc1 | 4.95% (inactive)
COC(=O)CCC(=O)Nc1cc(Cl)ccc1Cl | -2.35% (inactive)
COc1ccc(/C=C2\N=C(N/N=C\C(O)C(O)C(O)C(O)CO)NC2=O)cc1 (stereo not given) | -7.3% (inactive)
CC1=NC=C(O)c2ccccc2O1 | 24.4% (inactive)
FC(F)(F)c1ccc2nc[nH]c2c1 | 5.3% (inactive)
C=C1c2c(cc3c(c2O)c(=O)c2ccccc2n3C)OC1(C)C | -31.2% (inactive)
O=C(Nc1ccccn1)c1ccccc1 | 35% (inactive)
CCn1nc(C)c2c1C(=O)NCC(=O)N2 | -34.1% (inactive)
COc1ccccc1/C=N/Nc1nnc2c3ccccc3c3ncccc3c2n1 | -28.8% (inactive)
O=c1cc(-c2ccccc2)[nH]c2ncccc12 | -37.5% (inactive)
COc1ccc(C(=O)c2ccccc2)c(OC(=O)Nc2c(Cl)cccc2Cl)c1 | -4.25% (inactive)
C=CCSc1nc2ccc(N3C(=O)C4C5C=CC(C5)C4C3=O)cc2s1 (stereo not given) | -15.2% (inactive)
O=[N+]([O-])c1ccc(-c2noc(-c3ccccc3)c2C2=NCCN2)cc1 | -9.85% (inactive)
Cc1c(C)c2cc3c(=O)c(CCl)coc3c(C)c2oc1=O | 22.4% (inactive)

Assay: NCI Yeast Anticancer Drug Screen. Data for the mec2-1 strain (AID 157)
Conditions: S. cerevisiae mec2-1 strain, at 50.0 µM, stronger effect = higher value
Method in brief: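 Strain: mec2-1 (DNA repair/cell cycle alteration). Compound exposure, then growth measured; inhibition expressed relative to vehicle.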

Structure (SMILES) | growth inhibition
CC1(C(=O)O)CCCC1C(=O)O (stereo not given) | 6.8% (inactive)
COc1cccc2cc(C(=O)Nc3ccccc3)c(=N)oc12 | 12.7% (inactive)
O=C(O)CCn1cnc2c(=S)nc[nH]c21 | -23.1% (inactive)
CN(C)CC(C)(C)C(=O)c1ccc(F)cc1 | 5.8% (inactive)
CCc1nnc(CC)n1N | -7.05% (inactive)
O=C(Nc1ccc2c(c1)C(O)c1ccccc1-2)C(F)(F)F (stereo not given) | -4.3% (inactive)
CC(=O)OC(C)(C)c1ccc2c(c1)C(=O)C[C@@H]1[C@](C)(C#N)CCC[C@]21C | 0.3% (inactive)
Fc1cccc(-c2nnc(-c3ccccc3)o2)c1 | 23.1% (inactive)
CC[C@]12CCCN3CCc4c(n(c5ccccc45)C(=O)C1)[C@@H]32 | -23.2% (inactive)
O=C(/C=C/c1ccc(O)cc1)c1cc(O)cc(O)c1 | 5.05% (inactive)
COc1ccc2c(c1)CCCN1Cc3cc(OC)c(OC)cc3CC21 (stereo not given) | 8.65% (inactive)
OCCSCCCCCSCCO | -7.7% (inactive)
O=C(O)c1ccc(C2C3C=CC(C3)C2[N+](=O)[O-])cc1 (stereo not given) | -18.8% (inactive)
[N-]=[N+]=NC(=O)c1ccc(S(=O)(=O)c2ccc(F)cc2)cc1 | 21.8% (inactive)
CCN1C(=O)N(CC)C2(CC(=O)c3ccccc3O2)C1=O (stereo not given) | -3.45% (inactive)
COC(=O)C(O)c1ccc(C(C)C)cc1 (stereo not given) | -18.6% (inactive)
O=CNCC1(c2ccccc2)CCNCC1 | -3.25% (inactive)
OC1CCCCC1[n+]1ccccc1 (stereo not given) | -0.6% (inactive)
CCN(CC)CCN(C)C(=O)C(=O)c1ccccc1 | -0.85% (inactive)
O=C1CCCC/C1=C\c1ccc([N+](=O)[O-])cc1 | 27.9% (inactive)

Structure (SMILES) | growth inhibition
CCC(=O)c1c2c(cc3ccccc13)CCCC2 | -10.7% (inactive)
O=C1c2ccccc2C(=O)c2c(Nc3ccc(Nc4cccc5c4C(=O)c4ccccc4C5=O)c4c3C(=O)c3ccccc3C4=O)cccc21 | -39% (inactive)
CC1(C)OCC(Cc2ccc3c(c2)OCO3)CO1 | -11.1% (inactive)
COC(=O)c1nc(N)nc(C(=O)OC)c1C(=O)c1ccc(Cl)cc1Cl | -0.6% (inactive)
CN(c1ccccc1)S(=O)(=O)c1ccc(Cl)cc1 | 19.1% (inactive)
O=C(CC(C(=O)O)S(=O)(=O)O)Nc1ccc(S(=O)(=O)c2ccc(NC(=O)CC(C(=O)O)S(=O)(=O)O)cc2)cc1 (stereo not given) | 4.55% (inactive)
N/C(=N\S(=O)(=O)c1cc(C(F)(F)F)cc(C(F)(F)F)c1)c1ccncc1 | 11.2% (inactive)
COC(=O)CCC(=O)Nc1cc(Cl)ccc1Cl | -16.1% (inactive)
COc1ccc(/C=C2\N=C(N/N=C\C(O)C(O)C(O)C(O)CO)NC2=O)cc1 (stereo not given) | -0.3% (inactive)
CC1=NC=C(O)c2ccccc2O1 | 12.4% (inactive)
FC(F)(F)c1ccc2nc[nH]c2c1 | -10.2% (inactive)
C=C1c2c(cc3c(c2O)c(=O)c2ccccc2n3C)OC1(C)C | -36.6% (inactive)
O=C(Nc1ccccn1)c1ccccc1 | 19.6% (inactive)
CCn1nc(C)c2c1C(=O)NCC(=O)N2 | -44.6% (inactive)
COc1ccccc1/C=N/Nc1nnc2c3ccccc3c3ncccc3c2n1 | -45.8% (inactive)
O=c1cc(-c2ccccc2)[nH]c2ncccc12 | -48.6% (inactive)
COc1ccc(C(=O)c2ccccc2)c(OC(=O)Nc2c(Cl)cccc2Cl)c1 | -23.9% (inactive)
C=CCSc1nc2ccc(N3C(=O)C4C5C=CC(C5)C4C3=O)cc2s1 (stereo not given) | -2.75% (inactive)
O=[N+]([O-])c1ccc(-c2noc(-c3ccccc3)c2C2=NCCN2)cc1 | -6% (inactive)
Cc1c(C)c2cc3c(=O)c(CCl)coc3c(C)c2oc1=O | 1.15% (inactive)
